Screening data deposited in PubChem BioAssay by National Center for Advancing Translational Sciences (NCATS).
LmPK inh: qHTS Assay for Inhibitors of Leishmania Mexicana Pyruvate Kinase (LmPK); purified LmPK, Kinase-Glo ATP luminescence, 1 h; Potency, µM (doses to about 57.5 µM), most hits filed as inhibitors; hit rate 0.37% among 290,000; AID 1721, 2009
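Kinase-Glo luminescence read after 1 h RT reaction of 0.1 nM LmPK with 0.5 mM PEP and 0.1 mM ADP. Activity scaled between uninhibited and enzyme-free controls.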
Tb PYK inh: qHTS of Trypanosoma Brucei Inhibitors. hit rate 0.12% among 410,000. pyruvate kinase (Trypanosoma brucei), Q57TT1. TbPYK enzyme, Kinase-Glo Plus ATP luminescence, 45 min. AID 624173, 2012. Potency, µM (doses to about 76.8 µM), usual class: inhibitors; further: nearly all actives have a fitted effect of over 50% in size
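Readout: single end-point luminescence (Kinase-Glo Plus, 10 min). Reaction conditions were TbPYK/substrate plus 130 uM ADP, 45 min at RT, pH 7.2 TEA buffer. No-enzyme wells served as controls, and data were normalized before concentration-response fitting.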
CHX counter: Cycloheximide Counterscreen for Small Molecule Inhibitors of Shiga Toxin | cell reporter, cycloheximide protein synthesis inhibition counterscreen | max response, % | hit rate 12% among 300,000 | AID 2314, 2010; in the data active means max response mostly above about 13%, no sharp cut-off; inactive means mostly below about 14%; further: read at 38.3 µM for the half of the compounds with a filed dose
Giardia FBPA inh: qHTS Assay for Inhibitors of Fructose-1,6-bisphosphate Aldolase from Giardia Lamblia; purified Giardia FBPA; Potency, µM (doses to about 59.6 µM), usual class: inhibitors; hit rate 0.71% among 290,000; further: nearly all actives have a fitted effect of over 55% in size
Target sequence (A8B2U2 whole entry, looked up): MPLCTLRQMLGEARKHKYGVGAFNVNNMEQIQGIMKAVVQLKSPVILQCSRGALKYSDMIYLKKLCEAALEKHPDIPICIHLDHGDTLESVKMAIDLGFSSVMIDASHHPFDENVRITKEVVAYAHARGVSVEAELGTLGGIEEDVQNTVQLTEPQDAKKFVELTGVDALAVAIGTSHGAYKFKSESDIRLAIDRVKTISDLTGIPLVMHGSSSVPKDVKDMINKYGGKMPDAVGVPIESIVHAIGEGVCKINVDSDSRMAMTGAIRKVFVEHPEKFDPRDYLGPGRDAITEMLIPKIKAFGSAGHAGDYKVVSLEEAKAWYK
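40 nM FBPA preincubated 10 min at RT with compound (up to 57.5 uM final), then substrate plus GAPDH/TPI/NAD/arsenate coupling and diaphorase/resazurin added. Fluorescence read after 20 min at RT, 525/598 nm.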
Shiga inhibitor: A qHTS for Small Molecule Inhibitors of Shiga Toxin | Vero cells, Shiga toxin protein synthesis inhibition reporter | inhibition, % at 38.7 µM | hit rate 9.2% among 290,000; in the data active means inhibition mostly above about 28%, no sharp cut-off; inactive means mostly below about 43%
Sm TGR block: qHTS Assay for the Inhibitors of Schistosoma Mansoni Peroxiredoxins. Schistosoma mansoni thioredoxin glutathione reductase (TGR), Q962Y6. AID 485364, 2010. Potency, µM (titrated, usually from 114 µM), hits mostly inhibitors. purified TGR, DTNB reduction, TNB absorbance 405 nm. hit rate 3% among 360,000; further: nearly all actives have a fitted effect of over 60% in size
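Kinetic colorimetric format: TGR-catalysed, NADPH-driven DTNB reduction monitored via TNB absorbance. Enzyme dispensed at 20 nM; compound exposure 15 min at room temperature before reaction start.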
Numbers stand for hits; n = inactive; u = inconclusive; x = no result given; [ ] = dose if it differs, or a comment. The entries come from a sample that favours hits as a whole. Unless noted, the call rests on the fitted dose curve; in most records, active means well fitted curve in the direction sought with a large enough effect; inconclusive means small, poorly fitted or top-dose-only effect, or another doubt; inactive means no such curve, though single readings can be large; an effect the other way counts as inactive or inconclusive.

SMILES | LmPK inh | Tb PYK inh | CHX counter | Giardia FBPA inh | Shiga inhibitor | Sm TGR block
Cc1ccccc1NC(=O)NCCc1c[nH]c2ccccc12 | n | n | n | n | n | n
CCc1nnc(NC(=O)CN2C(=O)N(C)C3(CCCCC3)C2=O)s1 | x | n | x | x | x | n
CC(=O)c1ccc(OCCn2cnc3ccccc32)cc1 | n | n | n | n | n | n
Cc1ccc(NC(=O)CCN2C(=O)c3ccccc3Sc3ncccc32)cc1 | n | n | n | x | n | 13µM
Cc1ccccc1CNC(=O)Cc1cccs1 | n | n | 44 | n | 50 | n
CCOc1ccc(CNC(=O)c2ccco2)cc1 | n | n | 20 | n | n | n
Cc1ccc(-n2c(=O)c3c4c(sc3n(Cc3cc(=O)n5cc(Cl)ccc5n3)c2=O)CCC4)cc1C | x | n | x | x | x | n
CC(C)NC(=O)C1(C)CCN1C(=O)C1(c2ccccc2)CC1 (stereo not drawn) | x | n | x | x | x | x
Cc1cnc(NC(=O)Cc2ccccc2Cl)s1 | n | n | n | n | n | n
CC(C)NS(=O)(=O)c1ccc(NC(=O)Cc2cccs2)cc1 | n | n | 23.8 | n | 40.5 | n
Cc1cc(N2C(=O)Cc3ccccc3C2=O)ccc1C(C)C | n | n | 18.9 | n | n | n
CCNc1nc(-c2ccc(Cl)cc2)cs1 | n | n | 52.4 | n | 81.0 | n
O=C(Cc1ccccc1)NCCc1cn2ccsc2n1 | n | n | n | n | n | n
CC(C=CC(O)=C1C(=O)CNC1=O)=C[C@@H](C)C1OC2(C)OC(C(=O)C3O[C@@]32C)C1C (stereo partly drawn) | x | n | x | x | x | x
CC(=O)c1sc(NC(=O)CCc2ccccc2)nc1C | x | n | x | x | x | x
O=[N+]([O-])c1ccc(OCCn2cnc3ccccc32)cc1 | n | n | n | n | n | n
COc1ccc(-c2noc(-c3cccs3)n2)cc1OC | n | n | 51.8 | n | 69.2 | n
NNC(=O)c1ccccc1OCc1ccccc1 | n | n | 17 | n | 38 | n
O=C(/C=C/c1cn(-c2ccccc2)nc1-c1cccnc1)c1ccco1 | n | n | 25 | n | n | n
COc1ccc(OCCNC(=O)c2ccccc2OCC(=O)Nc2ccc(NC(C)=O)cc2)cc1 | n | n | 24 | n | n | n
COC(=O)c1cc(S(=O)(=O)NC2CCCCC2)cn1C | n | n | n | x | n | n
O=C(Nc1ccc2nc(SCCOc3ccccc3)sc2c1)c1ccc2c(c1)OCO2 | x | n | x | x | x | u
O=C1CC(N2CCC(c3nc4ccccc4o3)CC2)C(=O)N1Cc1cccs1 (stereo not drawn) | n | n | n | n | n | 50µM
CC(C)c1ccc(-c2cc(C(=O)N3N=C(C(F)F)CC3(O)C(F)F)c3ccccc3n2)cc1 (stereo not drawn) | n | n | 23 | n | 83 | n
COc1ccc(N2CCN(C(=O)c3c(C)oc4ncnc(N5CCCCC5)c34)CC2)cc1 | x | n | x | x | x | n
SMILES | LmPK inh | Tb PYK inh | CHX counter | Giardia FBPA inh | Shiga inhibitor | Sm TGR block
CCCC/C=C/C(NC(=O)C(C)(C)C)c1ccccc1 (stereo not drawn) | x | x | x | n | x | x
COc1ccc(/C(N)=N/OC(=O)c2ccc3ccccc3c2)cc1OC | x | n | x | x | x | x
CCOC(=O)c1c(O)c2ccccc2oc1=O | n | n | n | n | n | n
O=C(Nc1ccc2c(c1)Cc1ccccc1-2)c1cccnc1 | n | n | 35.8 | n | 89.5 | n
O=C(CSc1nncs1)Nc1ccc(Cl)cc1C(F)(F)F | x | n | x | x | x | n
CCOc1ccc(NC(=O)Cn2cc(C(=O)c3ccc(C)c(C)c3)c(=O)c3cc(F)ccc32)cc1 | x | n | x | x | x | n
COc1ccc(-c2csc3nc[nH]c(=O)c23)cc1OC | n | n | n | n | n | n
S=c1[nH]nc(C2CCCCC2)n1/N=C/c1ccccn1 | n | u | n | u | n | x
c1ccc([C@@H]2CN3CCSC3=N2)cc1 | x | x | x | n | x | x
CC(C)C[C@@H]1CN(CCCC[C@H]2CNC(=O)C(=O)N2CCC2CCCCC2)C(=O)C(=O)N1CC1CCCCC1 | x | n | x | x | x | x
O=C(NCc1ccncc1)c1csc([C@@H]2C[C@H](O)[C@@H](CO)O2)n1 | x | n | x | x | x | x
CN=C1S/C(=C\c2cc(C)n(-c3ccccc3F)c2C)C(=O)N1C | n | n | 44 | n | 96 | n
COc1cc2c(cc1OC)-c1cc(Nc3ccccc3Br)nc(=O)n1CC2 | n | n | 17 | n | n | n
Cn1cc(Cl)c(C(=O)Nc2nccs2)n1 | n | n | 40 | x | 71 | n
O=C(Nc1ccc(Cl)cc1C(F)(F)F)c1cc(S(=O)(=O)NCc2ccccc2)ccc1F | x | n | x | x | x | n
CCc1c(C)nc(SCc2nc(-c3ccccc3)no2)[nH]c1=O | x | n | x | x | x | n
CCCN(C(=O)c1cccc(-n2cccc2)c1)c1c(N)n(Cc2ccccc2)c(=O)[nH]c1=O | x | n | x | x | x | n
CC(C)NC(=O)c1[nH]nc2c1CCc1ccccc1-2 | n | n | 42.2 | n | 109.7 | n
O=C(NNC(=O)c1cccs1)c1ccc(Cl)c(Cl)c1 | n | n | n | n | n | n
Cc1cccc(CSCc2nnc(N)s2)c1 | n | n | 19 | n | 39 | n
OCCNc1ncnc2c1ncn2[C@H]1CN(Cc2ccc(Cl)cc2)C[C@@H](CO)O1 | x | n | x | x | x | x
CCOc1ccc(S(=O)(=O)NCCC(=O)NCc2ccc(OC)c(OC)c2)cc1 | x | n | x | x | x | n
Cc1ccc(/C=N/N2CCN(c3ccccn3)CC2)o1 | n | n | 34.6 | n | 75.0 | n
c1ccc(C(Cc2nc(-c3cccnc3)no2)c2ccccc2)cc1 | n | n | n | n | n | n
CCOc1ccc(-c2nnc(SCC(=O)Nc3cccc(C#N)c3)o2)cc1 | x | n | x | x | x | 10µM
COC(=O)c1ccc2c(c1)C(C)(C)C(/C=C/c1ccccc1O)=[N+]2C | 14.1µM | u | n | u | n | 50.1µM
COc1ccc(-c2cc3ccc(OCC(=O)NCC4CCC(C(=O)O)CC4)cc3oc2=O)cc1 (stereo not drawn) | n | n | 26.9 | n | 28.9 | n
O=C(Nc1nnc(C(F)(F)F)s1)c1cccnc1 | n | n | 39.0 | u | 64.8 | n
